# This is one part of a sample in which hits are shown more often than they occur.
# AmpC no deterg = AmpC beta-lactamase inhibition without detergent; P00811; AmpC nitrocefin hydrolysis, absorbance 480 nm, 0.0001% Triton; Potency, µM (highest dose often 57.1 µM), actives largely listed as inhibitors; 330,000 compounds, 0.52% hits; AID 485341; further: nearly all actives have a fitted effect of over 20% in size
# Target sequence (P00811 whole entry, looked up): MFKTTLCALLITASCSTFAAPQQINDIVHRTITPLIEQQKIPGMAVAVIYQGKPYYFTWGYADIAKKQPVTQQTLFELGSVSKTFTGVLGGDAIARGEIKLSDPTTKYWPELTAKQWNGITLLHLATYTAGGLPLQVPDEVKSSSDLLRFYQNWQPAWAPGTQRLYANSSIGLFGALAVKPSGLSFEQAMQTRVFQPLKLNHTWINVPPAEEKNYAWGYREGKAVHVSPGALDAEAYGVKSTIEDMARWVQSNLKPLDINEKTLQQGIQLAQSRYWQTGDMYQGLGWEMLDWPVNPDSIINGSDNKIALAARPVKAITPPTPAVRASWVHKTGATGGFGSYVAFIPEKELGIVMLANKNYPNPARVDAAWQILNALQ
#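 AmpC (5.3 nM in the dispensed reagent) in 20 mM phosphate pH 7.0 with 0.01% (detergent screen) or 0.0001% Triton X-100 was preincubated with compounds for 15 min at room temperature. Nitrocefin was then added from an 800 uM solution, and hydrolysis was followed at 480 nm.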
# Cycloheximide cs = affects cycloheximide protein synthesis inhibition readout, counter-screen | cell reporter, cycloheximide protein synthesis inhibition counterscreen | max response, % | 300,000 compounds, 12% hits; in the data active means max response mostly above about 13%, no sharp cut-off; inactive means mostly below about 14%; further: read at 38.3 µM for the half of the compounds with a filed dose
# Shiga toxin inh = blocks Shiga toxin action in Vero cells; Vero cells, Shiga toxin protein synthesis inhibition reporter; inhibition, % at 38.7 µM; 290,000 compounds, 9.2% hits; AID 2315; in the data active means inhibition mostly above about 28%, no sharp cut-off; inactive means mostly below about 43%
# AmpC inh detg = blocks E. coli AmpC beta-lactamase in detergent assay. P00811. AmpC hydrolysis of nitrocefin, absorbance 480 nm, 0.01% Triton. Potency, µM (series often up to 114 µM), actives largely listed as inhibitors. 370,000 compounds, 0.041% hits. AID 485294; further: nearly all actives have a fitted effect of over 25% in size
#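 AmpC (5.3 nM in the dispensed reagent) in 20 mM phosphate pH 7.0 with 0.01% (detergent screen) or 0.0001% Triton X-100 was preincubated with compounds for 15 min at room temperature. Nitrocefin was then added from an 800 uM solution, and hydrolysis was followed at 480 nm.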
# NS1 function inh = blocks influenza NS1 protein function; 270,000 compounds, 0.4% hits; AID 2326; Potency, µM (doses to about 46.1 µM); calls by dose curve; further: actives are rising curves; nearly all actives have a fitted effect of over 50% in size
#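 Read-out: OD600 growth recovery of NS1-expressing budding yeast. Cells grown overnight at 30C in -URA glucose medium, washed, resuspended and diluted 1:100 in 2% galactose assay medium, pH 6.0. Same strain lacking NS1 served as positive control.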
# A number is an active result; - = inactive; ? = inconclusive; . = no result shown; [ ] = dose if it differs, or a comment. Unless noted, the call rests on the fitted dose curve; in most records, active means well fitted curve in the direction sought with a large enough effect; inconclusive means small, poorly fitted or top-dose-only effect, or another doubt; inactive means no such curve, though single readings can be large; an effect the other way counts as inactive or inconclusive.
SMILES,AmpC no deterg,Cycloheximide cs,Shiga toxin inh,AmpC inh detg,NS1 function inh
CCCCOc1ccc(C2C(=O)N(C3CCCCC3)CC(=O)N2C2CCCCC2)cc1 (stereo not drawn),.,.,.,-,.
COc1cc(C(CC(=O)NCc2ccccc2)N2Cc3ccccc3C2=O)cc(OC)c1OC (stereo not drawn),.,.,.,-,.
O=C(Nc1nc2c(F)cc(F)cc2s1)c1ccccn1,-[11.4 µM],35,95,-,.
O=C(Nc1cnccn1)Nc1ccccc1Cl,-,-,-,-,.
Cc1nnc(N/N=C/c2ccc(-c3ccc(Br)cc3)o2)n1N,-,-,-,-,.
COCCNC(=O)C(c1ccncc1)N(Cc1ccccc1)C(=O)Cn1nnc2ccccc21 (stereo not drawn),-,33.3,42.2,?,.
CCOC(=O)C1=CN(C)C=C(C(=O)OCC)C1c1ccsc1,-,17,-,-,?
CC(C)NC(=O)CCCc1ccccc1,-,27,58,?,-
Fc1ccccc1CSc1ccc(-c2ccco2)nn1,-,49.7,119.6,-,.
CSCCC(NS(=O)(=O)c1ccc2c(c1)oc(=O)n2C)C(=O)NCc1ccc(F)cc1 (stereo not drawn),.,.,.,-,.
CCCCOc1ccc(C(=O)NNC(=O)C2C3C=CC(C3)C2C(=O)O)cc1 (stereo not drawn),-,10,-,-,-
O=C(O)CCc1nc(-c2cccs2)no1,-,-,-,?,-
COCC(=O)N1CCC(Oc2ccc(C(=O)N3CCCCCCC3)cc2)CC1,-,-,-,-,-
Cc1nccc(-c2sc(-c3cccs3)nc2C)n1,-,35.9,57.9,-,-
Cc1cc(NC(=O)C2CCCN(S(=O)(=O)c3cccc4nonc34)C2)ccc1Br (stereo not drawn),.,-,-,-,.
CCc1ccc(C2=CC(c3cccc(Br)c3)n3nnnc3N2)cc1 (stereo not drawn),.,.,.,-,.
CC(=O)O[C@H]1CC[C@H]2[C@@H]3CCC4=C[C@@H](C5SCCS5)[C@H](OC(C)=O)C[C@]4(C)[C@H]3CC[C@@]12C,.,.,.,.,-
Cc1ccc2oc(C(=O)N3CCN(c4cccc(C)n4)CC3)c(C)c2c1,-,27,.,-,-
Cc1cc(/C=N/NC(=O)c2cccs2)c(C)n1-c1cnccn1,-,48,59,-,-
O=C(O)c1cccc(Nc2ncnc3ccc(Br)cc23)c1,-,25,43,-,-
N#Cc1ccc(-c2ccc(OCC3CNC(=O)O3)cc2)cc1 (stereo not drawn),-,47,65,-,-
COc1ccc2c(=O)c(-c3ccc(OC)c(OC)c3)coc2c1,-,25,54,-,-
COc1ccccc1NS(=O)(=O)c1cc(NC(=O)CCNC(C)=O)ccc1N1CCCCC1,-,.,.,-,.
COc1ccc2nc(NC(=O)Nc3ccccc3)sc2c1,-,56,92,-,-
O=C(Nc1ccccc1)C(O)C(O)C(=O)Nc1ccccc1 (stereo not drawn),-,-,-,-,-
SMILES,AmpC no deterg,Cycloheximide cs,Shiga toxin inh,AmpC inh detg,NS1 function inh
Cc1cc(C)n2nc(NCc3ccccc3)nc2n1,.,-,-,-,-
C/C(=N/NC(=O)c1ccccc1O)c1ccc(N2C(=O)C3CCCCC3C2=O)cc1 (stereo not drawn),-,22,56,-,-
CC(=O)c1ccc(N2C(=O)Nc3ccccc3S2(=O)=O)cc1,.,.,.,-,.
OCC1(C2=NOC(O)(C(F)(F)F)C2)CCCCC1 (stereo not drawn),-,-,-,?,?
O=C(CN1CCN(S(=O)(=O)c2ccc(F)c(Cl)c2)CC1)N1CCNC1=O,-,.,.,?,.
Cc1cc(Nc2ccc(C)c(C)c2)c2ccccc2n1,-,-,-,?,-
COc1cccc(CNS(=O)(=O)c2ccc(-c3cc(C(F)(F)F)on3)s2)c1,.,.,.,-,.
COc1ccc2oc(=N)c(C(=O)Nc3ccc(F)cc3)cc2c1,-,-,-,-,-
COc1ccc(-n2ncc(C(=O)N3CCN(c4cc(C)ccc4C)CC3)c2C2CCN(C(=O)OC(C)(C)C)CC2)cc1,.,.,.,-,.
COc1ccccc1C(=O)CSc1ccccn1,-[2.29 µM],27,94,-,-
O=C1COC(c2ccccc2)=CN1Cc1ccccc1,-,.,.,-,.
O=C(Nc1ccccc1)c1ccc(S(=O)(=O)NCc2ccco2)cc1,-,-,-,-,-
CCCN(C(=O)c1cnccn1)c1c(N)n(Cc2ccccc2)c(=O)[nH]c1=O,-,.,.,-,.
Cc1cccc(C(=O)Nc2sc3c(c2C#N)CCCCC3)c1,-,43.5,84.7,-,-
Clc1ccc(Nc2ccc(NCc3ccccc3)nn2)cc1,-,34.2,59.9,-,-
CCc1ccc(-n2c(=O)c3c4c(sc3n(CC(=O)NCCCOC)c2=O)CCC4)cc1,.,.,.,-,.
CC(NC(=O)Cn1cc(C(F)(F)F)ccc1=O)c1ccc(F)cc1 (stereo not drawn),-,-,-,?,.
NC(=O)c1c(NC(=O)C2CCCO2)sc2c1CCCC2 (stereo not drawn),-,38,56,-,-
COCC(=O)Nc1nc2ccc(S(C)(=O)=O)cc2s1,-,40,108,-,-
COc1cccc(NC(=O)Nc2nc(SC(C)(C)C)ns2)c1,-,25.3,.,-,-
COc1ccc(NC(=O)C2CC(c3c(F)cccc3Cl)=NO2)cc1OC (stereo not drawn),-,21,.,-,-
CCN(CC(=O)Nc1ccc(OC)cc1)C(=O)CN1C(=O)NC(C)(c2ccc3ccccc3c2)C1=O (stereo not drawn),-,-,-,-,-
O=C(Nc1cc(-c2nc3ccccc3s2)ccc1Cl)c1ccc2c(c1)OCO2,-,27,52,-,-
CC(C)c1ccc(C(=O)NN2C(=O)C3CCCCC3C2=O)cc1 (stereo not drawn),-,50,96,-,-
O=C(COC(=O)c1ccc(S(=O)(=O)NCc2ccco2)cc1)c1ccccc1,-,-,-,-,-
SMILES,AmpC no deterg,Cycloheximide cs,Shiga toxin inh,AmpC inh detg,NS1 function inh
COc1ccccc1NC(=O)Nc1cccc(C)n1,-,-,-,?,-
O=C1c2ccccc2C(=O)N1CCCCCCc1ccccc1,-,.,.,-,.
Cc1csc(NC(=O)Cc2c(F)cccc2Cl)n1,-,34.9,.,-,-
COc1ccc(-c2nc(SCC(=O)NCCc3ccc(OC)c(OC)c3)n[nH]2)cc1,.,.,.,-,.
CCn1cnc2cc(NC(=O)c3ccco3)ccc21,-,30,-,?,-
COc1ccc(-c2nc3ccccc3n3c(-c4cccc(C)c4)c4c(=O)n(C)c(=O)n(C)c4c23)cc1,.,.,.,-,.
O=C(Nc1ccc2c(c1)CCCN2C(=O)c1cccs1)c1cccc(F)c1,-,22.2,47.0,-,-
Cc1cc(C)nc(Nc2nc3ccccc3s2)n1,-,39,59,-,.
COc1ccc(NC(=O)COC(=O)CCC(=O)c2cccs2)cc1OC,-,.,.,-,.
Cc1oc(-c2cc(F)cc(F)c2)nc1CN1CCN(C(=O)c2ccco2)CC1,-,-,-,?,-
O=[N+]([O-])c1cccc(CN2C(COCc3ccccc3)CCC=CS2(=O)=O)c1 (stereo not drawn),.,38,82,.,.
COc1ccccc1NC(=O)Nc1ccccc1SC,-,-,-,-,-
c1ccc(COc2ccc(OCCOCCn3cncn3)cc2)cc1,-,57,80,?,-
CSc1ccccc1OCc1cc(C(=O)N(C)CC2COCCO2)no1 (stereo not drawn),-,30,61,-,-
Cc1ccc(-c2cc(NC(=O)COc3c(C)cc(C)cc3C)on2)cc1,.,.,.,-,.
O=C(COc1ccc(C2SCCS2)cc1)NNC(=O)C(Cl)Cl,-,22,-,-,-
O=C(CSCc1ccccc1)Nc1ccc2c(c1)OCO2,-,39,115,-,-
Cc1ccc(-c2cn3cccc(C)c3n2)cc1,-,33.4,50.6,-,-
